Screening results as filed in PubChem BioAssay.
The list is not random: actives were taken first. Their share in the collection is about 0.82%.
Keap1 Nrf2 FP – Keap1-Nrf2 (human) interaction inhibition. Q14145. AID 504523. Keap1 Kelch-Nrf2 peptide fluorescence polarization, 1536-well. 0.15% of 340,000 active. inhibition, % at 9.4 µM; in the data active = inhibition above about 12%;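 also: human Keap1 Kelch domain with fluorescein labeled Nrf2 9mer peptide probe; 0% = neutral control wells and 100% = peptide positive control; higher means more block of Keap1 binding to Nrf2 peptide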
Target sequence (Q14145 whole entry, looked up, the tested form may be a part): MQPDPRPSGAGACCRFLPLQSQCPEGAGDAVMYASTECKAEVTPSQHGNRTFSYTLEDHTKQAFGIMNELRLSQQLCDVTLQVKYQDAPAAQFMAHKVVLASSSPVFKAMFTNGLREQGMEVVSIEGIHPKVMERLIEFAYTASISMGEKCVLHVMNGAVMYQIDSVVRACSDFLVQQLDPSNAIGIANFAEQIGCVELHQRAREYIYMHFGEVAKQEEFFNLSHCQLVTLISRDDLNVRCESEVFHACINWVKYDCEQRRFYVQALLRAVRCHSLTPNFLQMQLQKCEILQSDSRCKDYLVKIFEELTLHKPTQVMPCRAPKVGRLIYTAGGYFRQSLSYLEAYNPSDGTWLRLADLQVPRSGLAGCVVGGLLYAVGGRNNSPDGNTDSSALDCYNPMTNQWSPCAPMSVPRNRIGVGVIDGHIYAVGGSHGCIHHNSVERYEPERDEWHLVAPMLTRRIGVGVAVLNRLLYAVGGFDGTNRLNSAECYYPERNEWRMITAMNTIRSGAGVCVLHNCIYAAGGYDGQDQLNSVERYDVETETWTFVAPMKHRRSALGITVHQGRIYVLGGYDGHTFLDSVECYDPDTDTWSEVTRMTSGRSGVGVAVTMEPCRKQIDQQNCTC
E coli Lon inh – inhibitors of E. coli Lon protease; P0A9M0; purified E. coli Lon protease, fluorescence polarization; inhibition, % at 7.94 µM; 0.42% of 360,000 active; AID 602123; in the data active = inhibition above about 13%, passing the limit was not always enough;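 also: 0% = enzyme with probe and DMSO and 100% = no enzyme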
LANA DNA inh – inhibitors of KSHV LANA C-terminal domain DNA binding | inhibition, % at 9 µM | 0.078% of 340,000 active | MBP-C-LANA/FAM-LBS DNA binding, fluorescence polarization | AID 504423;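 active = highest replicate inhibition at or above 60% at 9 µM, even if other replicates fall short; inactive = all replicates below 60% inhibition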;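 also: 0% = neutral control wells and 100% = 4 µM acridine orange control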
Cardiac RTF inh – cardiac RTF calcium desensitization. P19429+P45379. IANBD-labeled cardiac RTF, Ca2+ fluorescence. inhibition, % at 7.15 µM. 0.12% of 340,000 active;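 active = inhibition above the mean inhibition of all tested compounds plus 3 SD, cut at about 17% in these data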;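 also: assay run at fixed EC70 calcium of 1.6 mM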
cardiac RTF act – cardiac RTF calcium sensitization | P19429+P45379 | activation, % at 7.2 µM | IANBD-labeled TnC RTF fluorescence at EC20 calcium; 0% EC20 calcium, 100% full calcium | 0.24% of 340,000 active;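 active = activation above the mean over all tested compounds plus 3 SD, cut at about 30% in these data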;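 also: rise in fluorescence read as greater calcium sensitivity of cardiac thin filaments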
E coli Lon conf – E. coli Lon inhibition confirmation | shares compounds with E coli Lon inh | purified E. coli Lon, fluorescence polarization | inhibition, % at 7.94 µM | 31% of 1,400 active; in the data active = inhibition above about 16%;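 also: 0% = enzyme with probe and DMSO and 100% = no enzyme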
Starred values were filed as active, the others as inactive; / = no result shown; + = active, no number.

SMILES	Keap1 Nrf2 FP	E coli Lon inh	LANA DNA inh	Cardiac RTF inh	cardiac RTF act	E coli Lon conf
COc1ccc(C(=O)N(C)CCOc2ccc(Cl)cc2)cc1S(=O)(=O)N1CCCC1	/	-3.4	/	/	/	/
CC1(C)CC(=O)C2=C(C1)NC(=O)CC2	/	-1.9	/	/	/	/
Cn1c(NC(=O)CCC2CCCCC2)cc(=O)n(C)c1=O	3.8	-2.4	0.0	-5.2	0.0	/
CC(C)CN(C(=O)CSc1nnc(C2CC2)n1-c1ccccc1)C1CCS(=O)(=O)C1 (stereo not given)	-0.5	55.9*	-2.4	-0.8	-4.9	54.9*
Cc1cc(C)c2nc(N(CCN(C)C)C(=O)c3ccc4ccccc4c3)sc2c1	0.9	20.1*	1.0	-1.0	-3.0	-4.0
O=C1CCNc2ccc(-c3ccccc3)cc21	24.2*	72.5*	83.6*	-71.4	64.3*	+
CCNc1cccc2c1C(=O)N(C)C2=O	-0.8	150.8*	0.3	-67.4	45.6*	164.6*
O=C(c1cnccn1)N1CCN(S(=O)(=O)c2ccc3ccccc3c2)CC1	-5.9	20.1*	-1.0	-1.4	-8.9	1.2
CCOC(=O)[C@]12CCC=C1N(Cc1ccc(Cl)cc1Cl)C(=O)[C@H](CC(=O)N1CCSCC1)C2	/	-7.0	/	/	/	/
O=C(Nc1cccc(C(=O)N2CCCCC2)c1)C1CCCC1	-2.3	16.0*	0.9	-8.3	-8.5	-5.6
COc1ccc(CN2C(=O)C(CC(=O)NCCc3ccccn3)CC(C(=O)N3CCCCCC3)=C2C)cc1 (stereo not given)	/	-1.9	/	/	/	/
O=C1c2ccccc2C(=O)N1CCN1CCCCC1	2.4	3.1	0.4	-0.4	-1.3	/
Cc1c(C2Nc3ccccc3NC3=C2C(=O)CC(C)(C)C3)cnn1C (stereo not given)	-0.3	143.7*	5.7	-42.3	26.0	1.9
OC(c1cccc(Cl)c1)c1ncc(-c2ccccc2Cl)[nH]1 (stereo not given)	/	-9.7	/	/	/	/
O=c1c2cc(Br)ccc2nc2n1CCCCC2	0.4	-2.7	-1.2	5.6	-4.7	/
Cn1c(NC2CCCCC2)cc(=O)n(C)c1=O	-3.4	27.2*	-1.3	-14.0	-6.6	-8.1
Nc1ccc(S(=O)(=O)NN=Cc2ccccc2[N+](=O)[O-])cc1	-3.1	-4.2	-1.8	-9.7	3.0	/
O=c1c2ccccc2sn1-c1nccs1	-5.3	22.3*	-0.6	/	/	19.7*
Cc1cc(C)nc(SCc2ccc(C(=O)N/N=C3\CCCC(=O)C3)cc2)n1	-3.1	22.6*	2.8	-9.8	11.3	-10.0
COc1ccccc1N1CC(C(=O)OC(C)C(=O)Nc2ccc(F)cc2)CC1=O (stereo not given)	/	-4.0	/	/	/	/
COC(=O)Cc1ccc(OC2(C)CCN(Cc3ccccc3OC(F)F)C2)cc1 (stereo not given)	/	-8.1	/	/	/	/
O=C1c2cccc3cc([N+](=O)[O-])cc(c23)C(=O)N1CCN1CCCC1	9.0	86.7*	5.5	-20.7	15.5	47.2*
O=C(COc1ccc(F)cc1Cl)NC1CCCCCC1	3.8	159.8*	-1.1	-3.5	-3.6	-8.2
CCc1c(Cl)nc(N)nc1Nc1ccccc1C	-0.9	-4.0	2.2	2.2	11.7	/
O=C(Nc1cccc(S(=O)(=O)NC2=NCCC2)c1)C1CCC1	0.5	-3.1	1.5	1.1	-2.1	/
SMILES	Keap1 Nrf2 FP	E coli Lon inh	LANA DNA inh	Cardiac RTF inh	cardiac RTF act	E coli Lon conf
O=C(c1ccccc1)[C@@H]1[C@@H]2C(=O)N(c3ccc(F)cc3)C(=O)[C@@H]2C2CCCN21 (stereo not given in full)	2.4	23.4*	14.2	-22.9	15.9	29.5*
CCN(CC)c1ccc(C=Nc2cc(C)ccc2C)c(O)c1	-1.4	-4.7	-1.0	-6.3	20.5	/
O=C(CC12CC3CC(CC(Br)(C3)C1)C2)Nc1cccc(S(=O)(=O)NC2=NCCC2)c1	-2.5	16.1*	-2.2	-1.7	5.5	2.2
COC(=O)C1=C(C)NC(=S)N(C(C)=O)C1c1ccccc1 (stereo not given)	-1.9	17.5*	1.1	-3.0	-4.8	20.5*
CCC(=O)/C=C1/Sc2ccc(OC)cc2N1CC	-3.8	0.1	-1.7	-1.7	-7.0	/
O=C(c1ccc[nH]1)N1O[C@@H]2C=C[C@H]1C2	-2.6	-0.5	0.4	-5.9	-0.4	/
O=C1CCC/C(=N\NC(=O)c2ccc(COc3cccc4cccnc34)cc2)C1	-1.7	37.4*	1.2	-4.6	0.2	2.9
C=CS(=O)(=O)c1c2cc(OC)ccc2nc2ccc(OC)cc12	-5.1	15.9	1.2	-8.5	4.6	/
CCC(C)c1ccc(NC(=O)COC(=O)CCNS(=O)(=O)c2cccs2)cc1 (stereo not given)	-1.8	25.9*	0.6	-10.3	-0.8	45.1*
COc1ccc([C@H]2CC(=O)C[C@@H](CCn3cc(CCc4ccccc4)nn3)O2)cc1	/	-0.5	/	/	/	/
CCC/C(=N/NC(=O)c1nnn(-c2nonc2N)c1CN1CCCCC1)c1ccccc1	-5.5	13.3*	-3.4	-8.0	3.1	-15.3
Cc1c(C(=O)O)c(O)cc2c1C(=O)c1c(O)c([C@@H]3O[C@H](CO)[C@@H](O)[C@H](O)[C@H]3O)c(O)c(O)c1C2=O	3.1	44.9*	17.1	-6.4	0.4	21.8*
Cn1c(N2CCN(C(c3ccccc3)c3ccccc3)CC2)nc2c1c(=O)[nH]c(=O)n2C	1.8	24.1*	1.6	0.4	0.8	16.3*
O=C(COc1ccccc1Cl)NC(=O)NC1CCCCC1	-1.7	-4.5	-0.8	6.9	8.1	/
Cc1ccccc1OCC(=O)N/N=C1\CC(=O)CC(C)(C)C1	4.6	3.5	-1.1	-3.4	0.7	/
N#CC1=C(N)Oc2cc(N)ccc2C1c1cccc(F)c1 (stereo not given)	-5.1	-20.3	-0.9	2.2	3.0	/
CN(C)CCP(=O)(c1ccccc1)c1ccccc1	-3.7	-3.8	-0.1	0.5	5.0	/
O=C(O)C1Nc2c(Cl)cc(Cl)c(Cl)c2C2C=CCC12 (stereo not given)	-1.0	-12.8	1.5	2.0	-3.2	/
CC(Sc1ccc(S(=O)(=O)N(C)C)cn1)C(=O)NC1CCCC1 (stereo not given)	2.6	24.6*	-1.4	-3.0	-4.5	-33.6
Cc1cccc(NC(=O)CN2CCCCCC2)c1	-4.0	3.6	0.6	7.7	1.1	/
CCc1nc2ccc(C(=O)N(CC)CCN(C)C)cn2c1N(C)C(=O)C1CCCCC1	/	4.5	/	/	/	/
Cc1ccc(/C=C/C(=O)Nc2cccc3cccnc23)o1	-1.0	69.6*	5.4	-19.2	27.5	30.4*
COc1cc2c(cc1OC)C(c1ccc3c(c1)Cc1ccccc1-3)OC(=O)C2 (stereo not given)	/	-3.8	/	/	/	/
Cc1ccccc1Nc1nc(N)[nH]c(=O)c1N=O	/	25.9*	/	/	/	-5.6
COc1ccc2c3c(cccc13)C(=O)N(O)C2=O	-1.8	37.7*	1.0	-7.1	8.6	86.7*
O=C(c1nc2ccccn2c1CN1CCCC(O)C1)N1CCN(C2CCCCC2)CC1 (stereo not given)	2.9	19.1*	2.0	-8.7	-0.2	4.2
